# Source: PubChem BioAssay (several laboratories)
# SENP6 block: SENP6 protease inhibitors, primary screen, biochemical, luminescence, uHTS | Recombinant SENP6 catalytic domain, aminoluciferin luminescence | Sentrin-specific protease 6 (Homo sapiens), Q9GZR1 | 330,000 tested, 1.8% active | inhibition, % at 10 µM;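 active = inhibition above about 50% at the single tested dose, limit read from the data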
# SENP8 block-1: SENP8 protease inhibitors, primary screen, biochemical, luminescence. Sentrin-specific protease 8 (Homo sapiens), Q96LD8. purified SENP8, Z-RLRGG-aminoluciferin cleavage. inhibition, % at 10 µM. 330,000 tested, 1.2% active; in the data active = inhibition above about 50%
# SENP8 block-2: human SENP8 protease inhibitors, primary screen, biochemical, fluorescence, Nedd8 protein substrate, uHTS | inhibition, % at 20 µM | recombinant SENP8 | 360,000 tested, 0.64% active | Sentrin-specific protease 8 (Homo sapiens), Q96LD8; in the data active = inhibition mostly above about 40%, no sharp cut-off; inactive = mostly below about 27%
# AHR activator: AHR activators, primary screen, cell-based, luminescence, luciferase reporter, human. Aryl hydrocarbon receptor (Homo sapiens), P35869. AHR-responsive luciferase reporter cells. activation, % at 5 µM. 320,000 tested, 2.5% active; in the data active = activation above about 47%
# Target sequence (P35869 whole entry, looked up): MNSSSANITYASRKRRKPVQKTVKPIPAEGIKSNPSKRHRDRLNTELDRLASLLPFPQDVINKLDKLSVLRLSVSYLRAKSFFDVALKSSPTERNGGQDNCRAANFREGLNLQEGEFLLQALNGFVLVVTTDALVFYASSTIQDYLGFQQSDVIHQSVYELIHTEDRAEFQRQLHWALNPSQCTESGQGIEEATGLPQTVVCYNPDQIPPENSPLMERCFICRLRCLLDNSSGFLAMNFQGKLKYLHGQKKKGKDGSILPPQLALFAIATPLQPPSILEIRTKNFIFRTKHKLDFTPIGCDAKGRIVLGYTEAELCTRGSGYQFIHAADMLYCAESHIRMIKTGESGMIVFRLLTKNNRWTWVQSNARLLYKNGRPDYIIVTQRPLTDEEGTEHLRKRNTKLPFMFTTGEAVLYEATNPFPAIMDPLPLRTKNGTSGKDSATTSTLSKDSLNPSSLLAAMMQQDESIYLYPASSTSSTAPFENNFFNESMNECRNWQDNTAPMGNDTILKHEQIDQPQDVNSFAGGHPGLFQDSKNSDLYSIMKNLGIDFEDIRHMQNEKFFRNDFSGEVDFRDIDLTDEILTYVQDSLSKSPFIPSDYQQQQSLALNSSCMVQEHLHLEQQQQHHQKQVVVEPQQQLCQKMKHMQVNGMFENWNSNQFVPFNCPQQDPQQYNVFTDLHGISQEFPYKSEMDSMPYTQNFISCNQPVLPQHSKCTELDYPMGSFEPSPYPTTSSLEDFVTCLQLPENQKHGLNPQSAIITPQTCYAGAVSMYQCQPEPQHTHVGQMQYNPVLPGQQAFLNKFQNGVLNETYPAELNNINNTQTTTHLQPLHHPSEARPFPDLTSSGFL
# EBI2 block: EBI2 receptor antagonists, beta-arrestin recruitment, primary screen, cell-based, luminescence, 7a,25-OHC stimulation, uHTS; G-protein coupled receptor 183 (Homo sapiens), P32249; 7a,25-OHC stimulated; inhibition, % at 5 µM; 360,000 tested, 0.81% active; AID 651636, 2012; in the data active = inhibition above about 38%;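 also: enzyme fragment complementation signal reports receptor beta-arrestin coupling in cells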
# SENP7 inh: SENP7 protease inhibitors, primary screen, biochemical, luminescence, uHTS; Sentrin-specific protease 7 (Homo sapiens), Q9BQF6; recombinant SENP7, Z-RLRGG-aminoluciferin luminescence, 40 min; inhibition, % at 5 µM; 330,000 tested, 1.5% active; AID 434973, 2010;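 active = inhibition above about 50% at the single test dose, limit read from the data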
# SENP8 confirm: SENP8 protease inhibitors, retest, confirmation, biochemical, luminescence, single concentration; shares compounds with SENP7 inh; 6,200 tested, 40% active; Recombinant SENP8, Z-RLRGG-aminoluciferin luminescence, 60 min; AID 488912, 2010; inhibition, % at 12.5 µM;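 active = mean inhibition across replicates above about 50%, limit read from the data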
# SENP6 conf: SENP6 protease inhibitors, confirmation, biochemical, luminescence, single concentration; shares compounds with SENP7 inh; recombinant SENP6, Z-RLRGG-aminoluciferin luminescence; 6,200 tested, 58% active; inhibition, % at 12.5 µM
# SENP7 confirm: SENP7 protease inhibitors, retest, confirmation, biochemical, luminescence, single concentration | shares compounds with SENP7 inh | recombinant SENP7, Z-RLRGG-aminoluciferin luminescence, 40 min | inhibition, % at 12.5 µM | 6,200 tested, 69% active | AID 488917, 2010
# Casp3 select: caspase-3 protease inhibitors, confirmation, selectivity assay for SENP inhibitor project, biochemical, single concentration. inhibition, % at 12.5 µM. AID 488918, 2010. shares compounds with SENP7 inh. 6,200 tested, 60% active. purified caspase-3, Z-DEVD-aminoluciferin luminescence, 60 min;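 active = mean inhibition above about 50%, limit read from the data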
# Luc interf: counter-screen for SENP inhibitors: luminescence interference; 6,200 tested, 39% active; inhibition, % at 12.5 µM; AID 488919; Pre-incubated SENP8/Z-RLRGG-aminoluciferin, luciferase luminescence interference; shares compounds with SENP7 inh;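 active = mean inhibition above about 50% when retested at one dose, limit read from the data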
# A number is an active result; - = inactive; . = not tested or not shown. A selection: hits, their analogues and other compounds. The true share with any hit is near 5%.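 The calls were made as follows, unless noted: active = mean inhibition above about 50% in the one-dose retest (limit read from the data); inactive = the rest.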
SMILES,SENP6 block,SENP8 block-1,SENP8 block-2,AHR activator,EBI2 block,SENP7 inh,SENP8 confirm,SENP6 conf,SENP7 confirm,Casp3 select,Luc interf
CCc1ccc(Nc2nnc(SCC(=O)Nc3cccnc3Cl)s2)cc1,-,-,-,-,-,-,.,.,.,.,.
O=C(O)c1ccc(N/N=C/c2c(F)cccc2Cl)cc1,97,96,-,-,-,98,100,101,104,96,99
COc1ccc(C(=O)N/C(=C/c2ccccc2F)C(=O)NCCN2CCOCC2)cc1OC,-,-,-,-,-,-,.,.,.,.,.
Cc1ccc(CS(=O)(=O)c2ncc(Cl)c(C(=O)Nc3ccc(OC(F)F)cc3)n2)cc1,-,-,-,-,-,-,.,.,.,.,.
N/C(=N\N=C\c1ccc2c(c1)OCO2)c1nonc1N,94.9,94.7,-,-,-,98.2,95.2,96.1,101.3,96.2,64.0
N/C(=N\OC(=O)c1ccc2ccccc2c1)c1ccncc1,-,56.2,-,-,-,67.0,70.4,70.8,90.5,76.7,72.8
COc1ccc(C)cc1S(=O)(=O)N1CCN(C)CC1c1ccccc1 (configuration not stated),-,-,-,-,-,-,.,.,.,.,.
COc1cccc(/C=C/C(=O)Nc2ccc3c(c2)OCCO3)c1OC,-,62,-,-,-,76,79,77,91,71,79
C=CCn1c(O)c(N=NC(=S)Nc2ccc(OC)cc2)c2ccccc21,.,.,-,-,-,.,.,.,.,.,.
O=C(O)c1ccccc1Cc1ccc2c(c1)CCCC2,.,.,-,.,-,.,.,.,.,.,.
Cc1cc(C(=O)COC(=O)c2ccccc2O)c(C)n1Cc1cccs1,92,93,-,-,-,95,93,98,101,93,51
CC(C)Nc1ccc(C(CC(N)=O)NC(=O)c2ccc(Br)cc2)cc1[N+](=O)[O-] (configuration not stated),-,-,-,-,-,-,.,.,.,.,.
c1csc(-c2cn3ccc4ccccc4c3n2)c1,89,80,-,57,-,86,-,90,99,82,84
O=C(/C=C/c1cccs1)c1ccc(N2CCOCC2)cc1,84,72,-,-,45,87,-,82,93,-,-
COc1cccc(C(=O)/C=C/Nc2ccc(S(=O)(=O)Nc3onc(C)c3C)cc2)c1,88.3,78.3,-,-,-,58.4,67.8,66.9,86.2,68.5,-
COC(=O)c1ccc(C2NC(=O)c3c(sc(C)c3C)N2)cc1 (configuration not stated),-,-,-,-,-,-,.,.,.,.,.
Cc1cc(NC2CCCC2)n2ncc(-c3ccccc3)c2n1,77,71,-,-,-,83,80,84,93,62,-
CCOc1ccc(-n2nc3cc(C)c(N)cc3n2)cc1,73,-,-,-,-,-,-,74,94,-,-
Cc1ccc(C(=O)n2c(N)nc3ccccc32)cc1,86,91,-,-,-,97,90,95,101,96,66
COc1ccc(-c2coc(CCC(=O)N3CCN(c4cc(C)ccc4C)CC3)n2)cc1,.,.,-,.,-,-,.,.,.,.,.
Cc1ccc(C(=O)NNc2cc(N3CCCC3)nc(N3CCCC3)n2)cc1,82,95,.,-,.,-,52,87,50,-,-
Cc1ccc(S(=O)(=O)Nc2ccccn2)cc1[N+](=O)[O-],-,-,-,-,-,-,.,.,.,.,.
CC(C)c1ccc(-n2nc3ccc(N)cc3n2)cc1,88,73,-,58,-,-,-,88,98,56,-
Cc1cccc(C(=O)Nc2sc(C)c(-c3ccccc3)c2C#N)c1,60,-,-,50,-,-,-,-,54,-,-
CC1=C(C(=O)OCCCCCl)C(c2cc3c(cc2Br)OCO3)NC(=O)N1 (configuration not stated),-,-,-,-,-,-,.,.,.,.,.
SMILES,SENP6 block,SENP8 block-1,SENP8 block-2,AHR activator,EBI2 block,SENP7 inh,SENP8 confirm,SENP6 conf,SENP7 confirm,Casp3 select,Luc interf
CC(=O)Oc1ccc(/C=C2/Oc3ccccc3C2=O)cc1,87,83,-,-,-,78,-,61,-,71,-
COc1ccc(-c2nn(-c3ccccc3)cc2C=O)cc1[N+](=O)[O-],-,-,-,-,-,-,.,.,.,.,.
O=c1c2ccccc2nc(-c2ccco2)n1Cc1ccccc1,77,63,-,-,-,69,79,76,89,78,77
Cc1ccc2c(c1)sc1nc(=O)n(-c3cccc(Cl)c3)c(=O)n12,-,-,-,-,-,-,.,.,.,.,.
Cc1ccccc1N=C1Nc2ccccc2CS1,86,74,-,-,-,80,-,79,95,79,-
C(=N\NC1=Nc2cccc3cccc1c23)/c1ccccc1,62,-,-,-,-,-,-,-,83,-,-
Cc1nn2cc(-c3cccc(Cl)c3)cnc2c1Br,-,-,-,-,-,81,-,-,-,-,-
Cc1nn(C)c(N)c1-c1ccccc1,-,-,-,-,-,-,.,.,.,.,.
CCCCOc1ccc(S(=O)(=O)NC(=O)C2(C)CCN2C(=O)c2c(C)noc2C)cc1 (configuration not stated),.,.,-,.,-,.,.,.,.,.,.
Nc1cccnc1Sc1cccc(Cl)c1,61,-,-,-,-,-,-,-,-,-,-
COc1ccc(NC(=O)C2c3ccccc3OCC(=O)N2CC(F)(F)F)cc1 (configuration not stated),.,.,-,.,-,.,.,.,.,.,.
O=C(COc1ccc(Cl)cc1Cl)Nc1ccccn1,-,97.8,-,-,-,99.7,96.1,97.8,100.7,96.0,80.3
